Here are results for 39 compounds from PubChem BioAssay (NCI).

Molecules are shown by their SMILES. About 79,000 compounds went through this panel and 15% of them were active in at least one assay; those are over-represented in the sample as a whole. A number with no mark means an inactive call. Activity calls are given as the source filed them. No stated cut-off is given here; in the data, active means growth inhibition above about 70%; inactive means the rest.

Assay [1] in a line: NCI Yeast Anticancer Drug Screen. Data for the rad50 strain (AID 155).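 Further: 0% = growth of vehicle-only cultures of the same strain.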 The settings on record: S. cerevisiae rad50 strain growth inhibition; at 50.0 µM; stronger effect = higher value. The gist of the method:
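A DNA repair-deficient yeast mutant serves as the test organism; compound-induced growth inhibition is calculated against vehicle-treated cells.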

The nature of assay [2]: NCI Yeast Anticancer Drug Screen. Data for the mec2-1 strain (AID 157). The conditions noted are these: S. cerevisiae mec2-1 strain, at 50.0 µM, stronger effect = higher value. An outline of the steps: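 mec2-1 yeast strain, carrying an alteration in DNA damage repair or cell cycle control, was exposed to compounds; growth inhibition was measured relative to vehicle-treated controls.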

Assay [3] can be described thus: NCI Yeast Anticancer Drug Screen. Data for the sgs1 mgt1 strain (AID 161).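 Further: 0% = growth of cultures given vehicle only.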 The conditions noted are these: S. cerevisiae sgs1 mgt1 strain, at 50.0 µM, stronger effect = higher value. The gist of the method:
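This yeast growth screen uses a strain with defined DNA-repair lesions; compound-treated growth is compared with vehicle-treated growth.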

Assay [4] is described as follows: NCI Yeast Anticancer Drug Screen. Data for the cln2 rad14 strain (AID 165).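 Further: 0% = growth equal to vehicle treated cultures.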 The conditions noted are these: S. cerevisiae cln2 rad14 strain, at 50.0 µM, stronger effect = higher value. An outline of the steps:
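Yeast carrying cln2 and rad14 alterations (cell cycle control and DNA damage repair) were exposed to compounds. Growth inhibition was measured against vehicle-treated controls.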

A short description of assay [5]: NCI Yeast Anticancer Drug Screen. Data for the bub3 strain (AID 167). The settings on record: S. cerevisiae bub3 mutant strain, at 50.0 µM, stronger effect = higher value. An outline of the steps: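 Inhibition values come from growth of compound-treated mutant yeast normalised to vehicle-treated controls.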
The nature of assay [6]: NCI Yeast Anticancer Drug Screen. Data for the mlh1 rad18 strain (AID 175). The settings on record: S. cerevisiae mlh1 rad18 strain growth inhibition; at 50.0 µM; stronger effect = higher value. An outline of the steps: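 Growth inhibition of the yeast strain was measured after compound exposure and expressed relative to vehicle-treated controls. The strain carries defined defects in DNA damage repair.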

On to `CC(C)[C@]12O[C@H]1[C@@H]1O[C@]13[C@]1(O[C@H]1C[C@H]1C4=C(C(=O)OC4)[C@@H](O)C[C@@]13C)[C@@H]2O`, for which the growth inhibition was -8.4% in assay [1]; -18.4% in assay [2]; 6% in assay [3]; -5.85% in assay [4]; -0.3% in assay [5]; -12.8% in assay [6].
Take `Oc1ccccc1C=NCCN=Cc1ccccc1O.[Cu]`: the growth inhibition in assay [1] is 15.4%; in assay [2], -25.9%; in assay [3], -4.75%; in assay [4], -36.4%; in assay [5] it was 3.55%; in assay [6], -7.7%.
Turning to `O=C1NC(=S)N/C1=C/c1ccccc1O`, the growth inhibition in assay [1] was 12.3%; in assay [2], 6.65%; in assay [3] it was -27.6%; in assay [4] it was -14.8%; in assay [5] it was -27.7%; in assay [6] it was -42.4%.
Turning to `COc1c2c(cc3c1OCO3)[C@]13C=C[C@H](OC)C[C@H]1N(C2)CC3O` (some centres undefined), the growth inhibition in assay [1] was 17.2%; in assay [2], 5.75%; in assay [3], 3.6%; in assay [4] it was -0.55%; in assay [5], 1.55%; in assay [6], -53.9%.
Turning to `CC(C)(O)/C=C/C(=O)[C@](C)(O)[C@H]1[C@H](O)C[C@@]2(C)[C@@H]3CC=C4[C@@H](C[C@H](O)C(=O)C4(C)C)[C@]3(C)C(=O)C[C@]12C`, the growth inhibition in assay [1] is 8.3%; in assay [2] it was -14.6%; in assay [3], -6.7%; in assay [4], 0.55%; in assay [5], -12.8%; in assay [6], 1.8%.
Take `COC1C(OC(=O)/C=C/C=C/C=C/C=C\C(=O)O)CCC2(CO2)C1C1(C)OC1CC=C(C)C` (centres undefined): the growth inhibition in assay [1] is 9.95%; in assay [2], -1%; in assay [3], -19.3%; in assay [4] it was 0.95%; in assay [5], -8.7%; in assay [6], 24.1%.
As to `O=[N+]([O-])c1cccc(P(=O)(O)O)c1`, the growth inhibition was -7.3% in assay [1]; 53.5% in assay [2]; 3.35% in assay [3]; 5.25% in assay [4]; -4.5% in assay [5]; 0.85% in assay [6].
Consider `Cc1c(Cl)cc([N+](=O)[O-])c(O)c1[N+](=O)[O-]`, for which the growth inhibition is 6.1% in assay [1]; -1.45% in assay [2]; 5% in assay [3]; 30.7% in assay [4]; 26.1% in assay [5]; 7.85% in assay [6].
As to `COc1cc(C(O)CN)cc(OC)c1OC` (centres undefined), the growth inhibition in assay [1] was -12.9%; in assay [2] it was 2.2%; in assay [3], -6.55%; in assay [4] it was -7.35%; in assay [5], -3.35%; in assay [6] it was -6.8%.
`N#CC[CH2][Sn]([I])([c]1ccccc1)[c]1ccccc1`: the growth inhibition was 98.2% (active) in assay [1]; 98.8% (active) in assay [2]; 98% (active) in assay [3]; 98.5% (active) in assay [4]; 98.8% (active) in assay [5]; 98.1% (active) in assay [6].
Regarding `[CH3][Sb]1([CH3])([I])[CH2]CC[CH2]1`, the growth inhibition in assay [1] is -6.55%; in assay [2] it was -5.35%; in assay [3], -5.75%; in assay [4], -11.1%; in assay [5], 27.2%; in assay [6] it was 33.9%.
`N/C(=N/N=C/c1ccc(O)cc1)N[N+](=O)[O-]`: the growth inhibition in assay [1] is -2.4%; in assay [2], -29.6%; in assay [3], -14.3%; in assay [4], -31.5%; in assay [5], -6.75%; in assay [6], 9%.
As for `O=P(O)(Nc1ccccc1)Nc1ccccc1`, the growth inhibition is 21.7% in assay [1]; 33.4% in assay [2]; 21% in assay [3]; -15.1% in assay [4]; 25.3% in assay [5]; 15.3% in assay [6].
`CCOP(=O)(Cc1ccc(N)cc1)OCC`: the growth inhibition in assay [1] was -23%; in assay [2], -34%; in assay [3] it was -21.2%; in assay [4] it was 19.9%; in assay [5], -23.9%; in assay [6] it was -14.2%.
Regarding `O=NNc1cccc(NN=O)n1`, the growth inhibition in assay [1] is 47.2%; in assay [2] it was -22.8%; in assay [3] it was -34.1%; in assay [4], -2.75%; in assay [5] it was -26.5%; in assay [6], -3.15%.
With `COc1cc(N(CCCl)CCCl)c(OC)cc1C=Nc1cccc(Cl)c1`, the growth inhibition in assay [1] is 31.4%; in assay [2], 10.3%; in assay [3] it was 44.4%; in assay [4], 10.6%; in assay [5], 24.6%; in assay [6] it was 34.2%.
As to `N#Cc1ccc(/C=C/C(=O)O)cc1`, the growth inhibition in assay [1] is 17.2%; in assay [2], -10.4%; in assay [3] it was -9.15%; in assay [4] it was -60.2%; in assay [5] it was -9.9%; in assay [6], -4.3%.
`O=C1C(F)=C(F)C(=O)C(F)=C1F`: the growth inhibition is 16.2% in assay [1]; -4.75% in assay [2]; 8.35% in assay [3]; -2.85% in assay [4]; 21.5% in assay [5]; -1.7% in assay [6].
For `COc1ccc(C(C)(C)CC(C)(C)C)cc1`, the growth inhibition in assay [1] is 39%; in assay [2], 2.55%; in assay [3] it was 32.8%; in assay [4] it was 12.1%; in assay [5] it was 6.1%; in assay [6], -0.85%.
As for `O=NNc1ccc(C(F)(F)F)cn1`, the growth inhibition in assay [1] was -7.95%; in assay [2], -6.95%; in assay [3], -17.9%; in assay [4] it was -5.75%; in assay [5] it was -17.4%; in assay [6], -15.2%.
As for `O=c1c2ccccc2nc(-c2ccccc2Cl)n1-c1nnc(C(F)(F)F)s1`, the growth inhibition in assay [1] was -13.8%; in assay [2] it was -13.1%; in assay [3], 18.3%; in assay [4], 6.15%; in assay [5], -13.2%; in assay [6], -6.5%.
For the compound `O=C(NCC(O)CO)c1ccc(N(CCCl)CCCl)c([N+](=O)[O-])c1[N+](=O)[O-]` (centres undefined), the growth inhibition is 17.1% in assay [1]; 4.7% in assay [2]; 16.3% in assay [3]; 8.1% in assay [4]; 12.7% in assay [5]; 17.1% in assay [6].
With `CNP(=S)(Oc1cc(Cl)c(Cl)cc1Cl)N1CCN(c2ccc(Cl)cc2)CC1` (centres undefined), the growth inhibition is -0.5% in assay [1]; 2% in assay [2]; 4.35% in assay [3]; -0.9% in assay [4]; -2.9% in assay [5]; 16.4% in assay [6].
Consider `O[As](O)O.S=C(S)c1ccccc1S`, for which the growth inhibition in assay [1] was 7.55%; in assay [2] it was -13%; in assay [3] it was 18.7%; in assay [4], 28%; in assay [5], 1.75%; in assay [6], 24.9%.
Take `CCNC1=C(N2CC2)C(=O)C(NCC)=C(N2CC2)C1=O`: the growth inhibition in assay [1] was 30.5%; in assay [2], 15.7%; in assay [3] it was 29.4%; in assay [4], 8.1%; in assay [5] it was 13.3%; in assay [6], 18.7%.
With `CC1(C[N+](C)(C)C)COC(C)(C)O1` (centres undefined), the growth inhibition is -3.95% in assay [1]; 11.6% in assay [2]; 5.25% in assay [3]; -2.85% in assay [4]; 5.3% in assay [5]; 3.95% in assay [6].
On to `C[C@]12CC[C@@H](O)C[C@H]1[C@@H](O)C[C@@H]1[C@@H]2CC[C@]2(C)C(=O)CC[C@@H]12`, for which the growth inhibition in assay [1] was -17.4%; in assay [2], -4.35%; in assay [3] it was 3.05%; in assay [4], -17.1%; in assay [5], 25.7%; in assay [6], -11.1%.
For `CC[As](=O)(O)c1ccc(OC)c(I)c1`, the growth inhibition is 1.75% in assay [1]; -15.3% in assay [2]; 18.3% in assay [3]; -76.5% in assay [4]; 4.35% in assay [5]; 0.75% in assay [6].
`C[n+]1ccccc1-c1ccc[n+](CCCCC[n+]2cccc(-c3cccc[n+]3C)c2)c1`: the growth inhibition is 4.45% in assay [1]; -8.6% in assay [2]; -5.5% in assay [3]; -22.4% in assay [4]; -1.5% in assay [5]; 8.15% in assay [6].
As for `CCOC(=O)C1C(=O)NC2CCC(=O)CC21c1ccc2c(c1)OCO2` (centres undefined), the growth inhibition in assay [1] is 10.7%; in assay [2] it was -9.5%; in assay [3] it was -1.8%; in assay [4], -3.55%; in assay [5], 23.9%; in assay [6], 11.2%.
Take `C=C(C)CNC1=C(C)C(=O)C2=C(C1=O)[C@H](COC(N)=O)[C@]1(OC)[C@@H]3N[C@@H]3CN21`: the growth inhibition in assay [1] was 5.15%; in assay [2], -9.35%; in assay [3] it was 13.3%; in assay [4], 23.9%; in assay [5], 19.4%; in assay [6], 74.7% (active).
Turning to `CCC[As](=O)(O)c1ccc(Cl)cc1`, the growth inhibition is 88.5% (active) in assay [1]; 99.5% (active) in assay [2]; 99.2% (active) in assay [3]; 73.5% (active) in assay [4]; 94.7% (active) in assay [5]; 99.2% (active) in assay [6].
On to `Nc1nnnn1CCO`, for which the growth inhibition is -4.7% in assay [1]; -13% in assay [2]; -17% in assay [3]; 6.4% in assay [4]; -13.1% in assay [5]; -13.1% in assay [6].
Take `CCCCS(=O)(=O)Cl`: the growth inhibition was 34.5% in assay [1]; 13.2% in assay [2]; 9.8% in assay [3]; -12.5% in assay [4]; 29.8% in assay [5]; 25.9% in assay [6].
With `N/C(=N\N=C\c1ccc(O)cc1O)N[N+](=O)[O-]`, the growth inhibition in assay [1] is 12.2%; in assay [2], -0.85%; in assay [3], -3.45%; in assay [4] it was -41.7%; in assay [5] it was 3.65%; in assay [6], 4.1%.
Take `CC(C)(C)N.[O]=[Cr](=[O])([OH])[OH]`: the growth inhibition was 20.9% in assay [1]; 7.45% in assay [2]; 29.1% in assay [3]; -2.25% in assay [4]; 21.7% in assay [5]; 21% in assay [6].
Regarding `CCCCCC1(C(C)C)C(=O)NC(=O)NC1=O`, the growth inhibition was 3.1% in assay [1]; 8.65% in assay [2]; 1.5% in assay [3]; 15.3% in assay [4]; -0.6% in assay [5]; 6.35% in assay [6].
As to `O=C(O)c1ccc(=O)[nH]c1`, the growth inhibition in assay [1] is 25.6%; in assay [2] it was 7.85%; in assay [3], 10.2%; in assay [4] it was -22.1%; in assay [5], 13.9%; in assay [6] it was 19.6%.
In the case of `CCCCOP(=O)(CSCC)OCCCC`, the growth inhibition in assay [1] was -6.2%; in assay [2] it was 0.1%; in assay [3] it was -16.6%; in assay [4] it was 16.2%; in assay [5], 14.9%; in assay [6], -1.4%.
